Source: PubChem BioAssay (NCI)
Where “and” joins values, the source holds several entries; their conditions need not be identical. Equal values may be shown once. About 79,000 compounds went through this panel and 15% of them were active in at least one assay; those are over-represented in the sample as a whole. Calls of active or inactive are those of the source. Rule as the data show it: active = growth inhibition above about 70%; inactive = the rest.

Experiments:
[1] = NCI Yeast Anticancer Drug Screen. Data for the rad50 strain (AID 155);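 also: 0% = growth of vehicle-only cultures of the same strain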; conditions: S. cerevisiae rad50 strain growth inhibition, hits give high values
Summary of the method: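 Compounds were tested on a yeast strain with an engineered DNA damage repair alteration; the reported value is growth inhibition normalised to vehicle treatment.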

[2] = NCI Yeast Anticancer Drug Screen. Data for the mec2-1 strain (AID 157); conditions: S. cerevisiae mec2-1 strain, hits give high values
Summary of the method: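 Readout is yeast growth inhibition, normalised to vehicle-treated controls, in the mec2-1 strain exposed to compound.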

[3] = NCI Yeast Anticancer Drug Screen. Data for the sgs1 mgt1 strain (AID 161);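 also: 0% = growth of cultures given vehicle only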; conditions: S. cerevisiae sgs1 mgt1 strain, hits give high values
Summary of the method: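 Percent growth inhibition was derived by comparing compound-exposed mutant yeast with vehicle-exposed cultures. The strain carries alterations in DNA damage repair.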

[4] = NCI Yeast Anticancer Drug Screen. Data for the cln2 rad14 strain (AID 165);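 also: 0% = growth equal to vehicle treated cultures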; conditions: S. cerevisiae cln2 rad14 strain, hits give high values
Summary of the method: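 Relative to vehicle controls, growth inhibition of compound-treated cln2 rad14 yeast was recorded.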

[5] = NCI Yeast Anticancer Drug Screen. Data for the bub3 strain (AID 167); conditions: S. cerevisiae bub3 mutant strain, hits give high values
Summary of the method: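 Growth of a checkpoint-deficient yeast mutant is measured after compound exposure. Values represent inhibition relative to vehicle.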

[6] = NCI Yeast Anticancer Drug Screen. Data for the mlh1 rad18 strain (AID 175); conditions: S. cerevisiae mlh1 rad18 strain growth inhibition, hits give high values
Summary of the method: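 Test agents were incubated with a yeast strain of defined genotype (DNA damage repair defect). Inhibition of growth was derived by comparison with vehicle-exposed cultures.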

[7] = at 5.0 µM (retest, dose inferred, filed as 0.5)
[8] = at 50.0 µM (retest, dose inferred, filed as 5.0)

Measured: growth inhibition

CCCCCCCCCCNC(=O)CI
active: [1]; [8] 98% | [2]; [8] 99% | [3]; [8] 99% | [5]; [8] 100% | [6]; [8] 98%
inactive: [1]; [7] 20% | [2]; [7] 7% | [3]; [7] 24% | [4]; [7] 10% | [4]; [8] 42% | [5]; [7] 14% | [6]; [7] 8%

c1ccc(CN(Cn2cccn2)Cn2cccn2)nc1
inactive: [1]; at 50.0 µM unless noted 7.15% | [2]; at 50.0 µM unless noted -9% | [3]; at 50.0 µM unless noted 23.1% | [4]; at 50.0 µM unless noted 23.9% | [5]; at 50.0 µM unless noted -0.4%

Clc1ncc(Cl)c(Cl)n1
inactive: [1]; at 50.0 µM unless noted 68.7% | [2]; at 50.0 µM unless noted 18.6% | [3]; at 50.0 µM unless noted -46.8% | [4]; at 50.0 µM unless noted -22.5% | [5]; at 50.0 µM unless noted -50.8%

CN(C)c1ccc(/C=C\C(=O)c2ccccc2)cc1
inactive: [1]; [7] 7% | [1]; [8] 57% | [2]; [7] 1% | [2]; [8] 28% | [3]; [7] 6% | [4]; [7] 13% | [4]; [8] 15% | [5]; [7] 8% | [6]; [7] 32% | [6]; [8] 53%
active: [3]; [8] 75% | [5]; [8] 77%

Fc1ccc([I+]c2ccc(F)cc2)cc1
active: [1]; [8] 89% | [3]; [8] 84% | [5]; [8] 90% | [6]; [8] 81%
inactive: [1]; [7] 12% | [2]; [7] 2% | [2]; [8] 43% | [3]; [7] 24% | [4]; [7] 9% | [4]; [8] 32% | [5]; [7] 33% | [6]; [7] 17%

CC(C)C(C)(C)c1ccc(O)cc1
inactive: [1]; [7] -34% | [2]; [7] -2% | [2]; [8] 68% | [3]; [7] 3% | [4]; [7] 2% | [4]; [8] 26% | [5]; [7] 2% | [5]; [8] 61% | [6]; [7] 2%
active: [1]; [8] 70% | [3]; [8] 75% | [6]; [8] 74%

c1ccc2c(c1)OC1OC2Oc2ccccc21
inactive: [1]; at 50.0 µM unless noted -25.8% and -10.4% | [2]; at 50.0 µM unless noted -39.1% and -3.85% | [3]; at 50.0 µM unless noted -26.3% and 7.8% | [4]; at 50.0 µM unless noted 1.6% and -6.05% | [5]; at 50.0 µM unless noted -57.5% and 8.1%

O=C(CC(=O)Nc1ccccc1Cl)NNC(c1cc(N=Nc2ccc(Br)cc2)ccc1O)P(O)O (stereo not drawn)
inactive: [1]; at 50.0 µM unless noted 1.8% | [2]; at 50.0 µM unless noted 0.3% | [3]; at 50.0 µM unless noted 16.6% | [4]; at 50.0 µM unless noted 13.4% | [5]; at 50.0 µM unless noted -8.25%

COc1cccc2c1C(=O)c1c(O)c3c(c(O)c1C2=O)C[C@@](O)(C(=O)CO)CC3OC1CC(O)C(O)C(C)O1 (stereo partly drawn)
inactive: [2]; at 50.0 µM unless noted 52.8% | [3]; at 50.0 µM unless noted 33.2% | [4]; at 50.0 µM unless noted 28.8% | [5]; at 50.0 µM unless noted 63.2%
active: [1]; at 50.0 µM unless noted 72%

CCCCCCCCC(=O)NCO
inactive: [1]; at 50.0 µM unless noted -17.8% | [2]; at 50.0 µM unless noted -10.9% | [3]; at 50.0 µM unless noted -21.4% | [4]; at 50.0 µM unless noted -3.4% | [5]; at 50.0 µM unless noted -25.6%

C/C(=N\NC(=S)N1CCN(c2ccccn2)CC1)c1cccc(C)n1
active: [1]; at 50.0 µM unless noted 90.3% | [2]; at 50.0 µM unless noted 92.7% | [3]; at 50.0 µM unless noted 91.8% | [4]; at 50.0 µM unless noted 91.3% | [5]; at 50.0 µM unless noted 89.5%

COc1cc(OCc2ccc3oc(=O)c(-c4ccccc4)nc3c2)cc(OC)c1OC
inactive: [1]; at 50.0 µM unless noted 16.6% | [2]; at 50.0 µM unless noted 1% | [3]; at 50.0 µM unless noted 2.2% | [4]; at 50.0 µM unless noted 7.75% | [5]; at 50.0 µM unless noted 19.2%

COC1=C2CC(C)CC(OC)C(O)C(C)/C=C(\C)C(OC(N)=O)C(OC)/C=C\C=C(/C)C(=O)NC(=C(/C=N/N3CCCCC3)C1=O)C2=O (stereo not drawn)
inactive: [1]; at 50.0 µM unless noted 17.4% | [2]; at 50.0 µM unless noted 10.3% | [3]; at 50.0 µM unless noted -13.9% | [4]; at 50.0 µM unless noted -15.7% | [5]; at 50.0 µM unless noted -12.8%

CCCc1ccc(C)c(Br)c1
inactive: [1]; at 50.0 µM unless noted 26.4% | [2]; at 50.0 µM unless noted 15.8% | [3]; at 50.0 µM unless noted 0.9% | [4]; at 50.0 µM unless noted -9.95% | [5]; at 50.0 µM unless noted 1.3%

CCOc1ccccc1NC(=O)/C(=N\NC(C)(C)C)C1C(=O)Nc2ccccc2S1=O (stereo not drawn)
inactive: [1]; at 50.0 µM unless noted -4.3% | [2]; at 50.0 µM unless noted -27.9% | [3]; at 50.0 µM unless noted -9.85% | [4]; at 50.0 µM unless noted 9.2% | [5]; at 50.0 µM unless noted -6.9%

O=C(O)COc1ccc(NC(=O)COc2ccc(Cl)c(Cl)c2)cc1
inactive: [1]; at 50.0 µM unless noted 8.8% | [2]; at 50.0 µM unless noted -10% | [3]; at 50.0 µM unless noted -28.9% | [4]; at 50.0 µM unless noted -30.1% | [5]; at 50.0 µM unless noted 2.75%

O/N=C/c1ccc(O)cc1
inactive: [1]; at 50.0 µM unless noted -63.2% | [2]; at 50.0 µM unless noted -21.1% | [3]; at 50.0 µM unless noted -14.4% | [4]; at 50.0 µM unless noted -19.6% | [5]; at 50.0 µM unless noted 2.55%

c1ccc2c(c1)C(=NCCCN1CCCCCCC1)c1cccn1-2
inactive: [1]; at 50.0 µM unless noted 23.5% | [2]; at 50.0 µM unless noted 9.95% | [3]; at 50.0 µM unless noted 29.1% | [4]; at 50.0 µM unless noted -2.7% | [5]; at 50.0 µM unless noted 23.1%

COc1cc(OC)c(I)cc1Cl
inactive: [1]; at 50.0 µM unless noted -10.1% | [2]; at 50.0 µM unless noted -37.5% | [3]; at 50.0 µM unless noted 4.55% | [4]; at 50.0 µM unless noted 13.4% | [5]; at 50.0 µM unless noted -29.2%

Oc1ccc(O)c(CNc2ccc(C(O)C(F)(F)F)cc2)c1 (stereo not drawn)
inactive: [1]; at 50.0 µM unless noted 14.9% | [2]; at 50.0 µM unless noted 9.2% | [3]; at 50.0 µM unless noted 16.8% | [4]; at 50.0 µM unless noted 6.45% | [5]; at 50.0 µM unless noted 22.1%

O=C1CC(c2ccccc2)N1c1ccccc1 (stereo not drawn)
inactive: [1]; at 50.0 µM unless noted -17.9% | [2]; at 50.0 µM unless noted -34% | [3]; at 50.0 µM unless noted -11.3% | [4]; at 50.0 µM unless noted -20.6% | [5]; at 50.0 µM unless noted -10.9%
